Screening results (PubChem BioAssay)
An excerpt weighted towards active compounds, which were near 8.1% of everything screened.
MCF10A rereplic = induces DNA re-replication in MCF 10a normal breast cells; MCF 10A DNA re-replication, Hoechst nuclear intensity, 48 h; Potency, µM (doses to about 46.1 µM), for the others: at the top dose activity, positive = re-replication, most hits filed as activators; AID 624296; 350,000 compounds, 2.9% hits; note: % of control where 0% means no effect; nearly all actives have a fitted effect of over 50% in size
SW480 rerep = inducers of DNA re-replication in SW480 colon cancer cells; SW480 DNA re-replication, Hoechst DNA content imaging, 48 h; Potency, µM (doses to about 46.1 µM), for inactives: top-dose re-replication activation, usual class: activators; 340,000 compounds, 1.8% hits; note: % of control where 0% means no effect; nearly all actives have a fitted effect of over 55% in size
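SW480 cells exposed to compounds for 48 hr at 37 C, 5% CO2, then Hoechst-stained 40 min. Nuclear DNA content imaged by fluorescence scanning (405 nm excitation, 500-530 nm emission); re-replication scored as increased high-intensity nuclei.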
KB-V1 cytotox = KB-V1 MDR subline cytotoxicity; KB-V1 MDR cells viability, CellTiter-Glo, 72 h; Potency, µM (top dose mostly 46.1 µM), actives largely listed as cytotoxic; 400,000 compounds, 3.4% hits; note: % is set by controls: 0 for no effect and ±100 for the full control effect; nearly all actives have a fitted effect of over 60% in size
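KB-V1 MDR subline cells in DMEM (phenol-red free, 10% FBS) exposed to compounds in qHTS concentration series for 72 h at 37 degrees C. Viability read by CellTiter-Glo luminescence; concentration-effect curves fitted after normalization and correction.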
ELG1 DNA repair = blocks ELG1-dependent DNA repair in HEK293T cells. HEK293T ELG1-luciferase reporter, luminescence, 16 h; DNA damage induced by 5-fluorouridine. Potency, µM (doses to about 46.1 µM), for the others: at the highest dose activity change, negative = inhibition, most hits filed as inhibitors. 330,000 compounds, 2.3% hits; note: % is set by controls: 0 for no effect and ±100 for the full control effect; nearly all actives have a fitted effect of over 55% in size
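5-Fluorouridine DNA damage + compound/DMSO, 2,000 cells/well, 16 h, 37 °C/5% CO2. ONE-Glo, 30 min RT, luminescence. Readout = decrease in reporter signal.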
KB-3-1 tox = KB-3-1 parental cell cytotoxicity | KB-3-1 viability, CellTiter-Glo ATP luminescence, 72 h | Potency, µM (top dose mostly 46.1 µM), usual class: cytotoxic | 400,000 compounds, 1.4% hits | AID 1347075; note: % is set by controls: 0 for no effect and ±100 for the full control effect; nearly all actives have a fitted effect of over 60% in size
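Cytotoxicity in the drug-sensitive parental line KB-3-1 was scored as loss of CellTiter-Glo luminescence following 72 h incubation with compound. Values come from curve fitting of normalized concentration-response data.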
An asterisk follows results filed as active; i = inactive; ? = inconclusive; . = no result shown; [ ] = remark or other dose. Calls come from the whole dose curve; as a rule, active = well fitted curve in the direction sought with a large enough effect; inconclusive = small, poorly fitted or top-dose-only effect, or another doubt; inactive = no such curve, though single readings can be large; an effect the other way counts as inactive or inconclusive. Potency is the fitted concentration of half-maximal effect.

SMILES	MCF10A rereplic	SW480 rerep	KB-V1 cytotox	ELG1 DNA repair	KB-3-1 tox
CCC(C(=O)NCCc1ccc(C)cc1)n1nc(C)c2c(C)n(-c3ccccc3)nc2c1=O (stereo not given)	-2%	?	i	-11%	i
COC(=O)C1CCN(c2ccc([N+](=O)[O-])cc2[N+](=O)[O-])CC1	-7%	-89%	16µM*	8%	i
CCOC(=O)Nc1c(C(=O)OC)[nH]c2cc(OC)ccc12	24%	?	23µM*	0%	21µM*
COc1cccc(Oc2nc3c(c(=O)n(Cc4ccccc4F)c(=O)n3C)n2C)c1	.	.	i	.	i
COc1cccc(Nc2nc(NCC3CCCO3)c3ccccc3n2)c1 (stereo not given)	?	3%	2.3µM*	?	?
COc1cccc(NS(=O)(=O)c2ccc(-c3cc(C)no3)s2)c1	.	.	i	.	i
COC(=O)c1ccccc1COc1cccn2c(N(C)CC3CC3)c(C)nc12	.	.	15µM*	.	?
CCN(C(=O)COC(=O)CNC(=O)c1ccc(C)c(C)c1)C1CCS(=O)(=O)C1 (stereo not given)	-3%	-12%	i	9%	i
CCOc1ccccc1NC(=O)Nc1ccc(Cl)cc1	20%	?	23µM*	19%	23µM*
CCCOc1cccc(C(=O)N(Cc2ccc(OC)c(OC)c2)C2CCS(=O)(=O)C2)c1 (stereo not given)	-2%	-1%	16µM*	?	i
Nc1nc(SCc2nc(-c3ccccc3)no2)[nH]c(=O)c1-c1ccccc1	13%	10%	18µM*	-19%	i
COc1ccc(-n2c(=O)c(CCC(=O)N3CCN(c4cccc(OC)c4)CC3)nc3ccccc32)cc1	.	.	i	.	i
CCNc1c(NC(=O)COc2ccc(Cl)cc2)c(=O)oc2ccccc12	0%	3%	i	11%	i
Cc1ccc(CSc2nnc(-c3cccnc3)n2N)cc1	2%	-19%	i	-3%	i
COc1ccccc1N1CCN(C(c2cccs2)C(C)NS(=O)(=O)c2ccccc2)CC1 (stereo not given)	-5%	-2%	i	?	?
Cc1c(-c2n[nH]c(=S)n2-c2ccc(C(F)(F)F)cc2)nnn1-c1ccccc1	13%	1%	23µM*	0%	i
Cc1c(/C=N/O)sc2ccccc12	-1%	-4%	21µM*	3%	?
COc1ccc2nc(N3CCC(O)CC3)c(C#N)cc2c1	1%	-1%	i	0%	i
Cc1ccccc1OCC(=O)Nc1nc(-c2ccncc2)cs1	7%	-7%	15µM*	?	i
Cc1nn(Cc2c(F)c(F)c(F)c(F)c2F)c(C)c1NC(=O)c1ccc(COc2ccc(Cl)cc2Cl)o1	?	?	18µM*	-21%	?
CCCn1c(/C=N/Nc2nc3ccccc3[nH]2)nc2ccccc21	?	.	?	?	i
CCOc1ccc(C(=O)COC(=O)c2c(-c3ccccc3)noc2C)cc1	6.5µM*	?	?	-25%	?
COc1ccc(N[C@@H]2CCN3C(=O)c4ccccc4[C@@H]3C[C@H]2O)cc1	-3%	-4%	i	2%	i
Cc1ccc2cccc(NC(=O)C(C)Oc3ccc(Cl)cc3Cl)c2n1 (stereo not given)	.	.	i	.	i
COc1cc(OC)cc(C(=O)Nc2cccc(C(C)=O)c2)c1	0%	0%	i	17%	i
SMILES	MCF10A rereplic	SW480 rerep	KB-V1 cytotox	ELG1 DNA repair	KB-3-1 tox
C/C(=N\NC(=O)Cc1ccccc1)c1cccs1	18µM*	15%	i	?	i
O=c1c2ccccc2nc(-c2ccccc2)n1CCCn1ccnc1	1%	1%[9.22 µM]	i	?	i
O=C(NCc1cccc(Cl)c1)c1ccc(-n2cncn2)c2ccoc12	.	.	i	.	i
CC(=O)Nc1ccc(NC(=O)CSc2ccc3nnc(-c4ccccn4)n3n2)cc1	-9%	-15%	i	27%	i
Cc1cccc(N2CCN(C(=O)c3cccc(N4C(=O)C5CC=CC(C)C5C4=O)c3)CC2)c1C (stereo not given)	?	1%	i	23µM*	i
Cc1cc(C)c2c(n1)nn1c(NCCCN(C)C)cc(C)nc21	?	21µM*	i	21%	i
CCN(CC)C(=O)C1=C(C)Nc2nc3ccccc3n2C1c1cccc(Cl)c1 (stereo not given)	.	.	i	.	i
